From PubChem BioAssay AID720582 (The Scripps Research Institute Molecular Screening Center, 2013)
The whole screen tested about 370,000 compounds, of which about 2,300 (0.62%) were called active. This is one part of a sample in which actives are shown more often than they occur.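 How the source made its calls: active means inhibition above a per-campaign cutoff equal to the mean of compounds falling between control-based bounds plus 3 SD (cut at about 20% in these data); inactive means the rest.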

What follows are molecules tested against Disintegrin and metalloproteinase domain-containing protein 10 (Homo sapiens) (UniProt O14672) (assay: blockers of ADAM10 peptide cleavage – biochemical, QFRET, HTS, primary screen (AID 720582;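 further: 0% = DMSO wells while the 100% control is not disclosed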)). Conditions: recombinant ADAM10, EDANS/DABCYL FRET peptide cleavage, 3 h; at 7 µM; active compounds read high.
Chain of Disintegrin and metalloproteinase domain-containing protein 10 (Homo sapiens) (O14672 214-748 limits assumed): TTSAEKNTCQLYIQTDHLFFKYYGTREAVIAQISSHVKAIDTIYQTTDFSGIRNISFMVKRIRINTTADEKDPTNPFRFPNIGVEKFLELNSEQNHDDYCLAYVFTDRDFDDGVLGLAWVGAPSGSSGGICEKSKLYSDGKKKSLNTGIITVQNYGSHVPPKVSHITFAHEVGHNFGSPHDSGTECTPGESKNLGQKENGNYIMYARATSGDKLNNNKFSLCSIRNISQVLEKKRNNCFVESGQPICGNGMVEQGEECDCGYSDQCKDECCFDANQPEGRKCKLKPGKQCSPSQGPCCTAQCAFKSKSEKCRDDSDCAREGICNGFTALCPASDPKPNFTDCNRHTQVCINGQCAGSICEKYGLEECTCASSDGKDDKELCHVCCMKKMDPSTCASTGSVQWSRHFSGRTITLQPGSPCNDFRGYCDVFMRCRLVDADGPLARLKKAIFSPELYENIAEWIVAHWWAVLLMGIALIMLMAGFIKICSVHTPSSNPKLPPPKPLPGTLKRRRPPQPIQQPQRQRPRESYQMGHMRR

inhibition, inactive:
N#Cc1nc(COc2ccc(Cl)cc2)oc1N1CCCC1 1.11%
CC(C)(C)NC(=O)C(c1cccnc1)N(C(=O)c1cnco1)c1ccc(C(C)(C)C)cc1 (stereo not drawn) -5.34%
COC(=O)[C@]12C[C@H](CC(=O)NCc3ccccc3)C(=O)N(CCC3=CCCCC3)C1=C[C@H](C(C)C)O[C@@H]2C1CC1 15.1%
O=C(N1CCOCC1)N1CC[C@H]2[C@H](CCCN2Cc2ccc(F)cc2)C1 -0.66%
CCn1c(=O)n2n(c1=O)[C@@]1(C=C3CCCC[C@H]32)N=C(NC(=O)c2ccccc2)N(Cc2ccccc2)[C@H]1Cc1ccccc1 9.57%
Cc1ccc(S(=O)(=O)N2CCC(N3CCCCCC3)CC2)cc1 3.62%
CCOC(=O)C1CCN(C(=O)C(C)(C)NC(=O)Nc2ccc(F)c(F)c2)CC1 6.44%
Cc1cc(C)nc(NC(=S)N2CCN(c3ccc(C(F)(F)F)cn3)CC2)c1 -0.75%
COc1cc(SC)ccc1C(=O)Nc1nc(C)cs1 -7.24%
COC(=O)[C@]12C[C@H](CC(=O)N3CCOCC3)C(=O)N(Cc3ccc(Cl)cc3Cl)C1=C[C@H](COCc1ccccc1)O[C@@H]2C 0.45%
C=CCN1C(C(=O)OC)CN(Cc2cn(Cc3ccccc3)nn2)CCS1(=O)=O (stereo not drawn) 2.91%
O=S1(=O)c2ccc(Br)cc2OC[C@H](Cc2ccccc2)N1Cc1cn(Cc2ccccc2)nn1 -9.49%
COc1cccc(CC2(CO)CCCN(Cc3nc(-c4cccs4)oc3C)C2)c1 (stereo not drawn) 0.04%
C=CCn1c(SCC(N)=O)nnc1-c1ccccc1OC -8.66%
O=S1(=O)c2ccc(N3CCN(Cc4ccccc4F)CC3)cc2Oc2ccccc2CN1Cc1cn(Cc2ccc(Cl)cc2)nn1 7.21%
C=CCN1C(=O)[C@@H](CC(=O)NCCCOCCCC)[C@]2(C(=O)OCC)CCCCC/C=C/12 -1.99%
Cc1csc(NC(=O)CSc2nnc(-c3cccnc3)o2)n1 -10.7%
CCNC(=O)CN(c1ccc(C)cc1)S(=O)(=O)c1ccc(SC)cc1 2.9%
O=C(C1CCN(S(=O)(=O)c2ccccc2)CC1)N1CCN(C2CCCCC2)CC1 -10.1%
O=C(c1c[nH]c2ccccc12)N1CCC(Oc2cccnc2)CC1 1.42%
COc1cc(/C=C/c2ccc(/C=C/c3cc(OC)c(OC)c(OC)c3)cc2)cc(OC)c1OC -373%
N#Cc1cccc(NC(=O)C2CCCN(C(=O)c3ccc(Cl)cc3)C2)c1 (stereo not drawn) -3.16%
Cc1cccc(N2C(=O)N3[C@H](c4ccc(F)cc4)[C@@H]4C(=O)N(C5CCCCC5)C(=O)[C@@H]4[C@]3(Cc3ccccc3)C2=O)c1 5.39%
COCCCNC(=O)C[C@H]1C[C@@]2(C(=O)OC)C(=C[C@H](C(C)(C)C)O[C@@H]2C)N(Cc2ccc(Cl)cc2Cl)C1=O 8.61%
CC(C)N1CCCCC(NC(=O)c2ccc3ccccc3c2)C1=O (stereo not drawn) -1.93%
CCCNC(=O)C1CC(=O)N(c2ccc(OCc3ccccc3)cc2)C1 (stereo not drawn) -1.57%
C[C@H]1[C@H](NC(=O)c2cccc(N(C)C)c2)CC[C@@]23CCCN2C(=O)CCC[C@@H]13 -106%
C[C@@H]1CN([C@@H](C)CO)C(=O)c2cccc(NC(=O)Nc3cccc4ccccc34)c2O[C@H]1CN(C)S(=O)(=O)c1ccccc1F -24.8%
NS(=O)(=O)c1ccc(CCNC(=O)c2ccc(Cl)cc2[N+](=O)[O-])cc1 -0.8%
COc1ccc(Cl)cc1NC(=O)CN(C)C(=O)CNC(=O)C12CC3CC(CC(C3)C1)C2 0.24%
FC(F)(F)c1cccc(NC(=S)OC2CCC23CCC(c2ccccc2)CC3)c1 (stereo not drawn) 10.3%
CC(=O)C1(C(=O)Nc2nccs2)CC(c2ccccc2C(F)(F)F)=NO1 (stereo not drawn) -3.94%
CSc1ccc(C=Nn2c(-c3ccc(F)cc3)n[nH]c2=S)cc1 -11.4%
Cc1ccc(Cn2cc(CN3[C@@H](C)COc4cc(Br)ccc4S3(=O)=O)nn2)cc1 -3.91%
COC1=C[C@H](C(=O)NCCNC(C)=O)[C@H](C)[C@@H](c2ccccc2)CC1=O 4.85%
O=C(CSc1nnc(-c2cccc(Cl)c2)n1Cc1ccco1)Nc1ccc(OCc2ccccc2)cc1 7.99%
COC(=O)[C@]12C[C@H](CC(=O)NCc3cccs3)C(=O)N(CCc3ccc(OC)c(OC)c3)C1=C[C@H](C(C)C)O[C@@H]2C1CC1 -6.09%
CCOc1ccc(-n2c(SCC(=O)Nc3cc(C)c(NC(=O)c4ccccc4)cc3OC)nnc2-c2cccc(Cl)c2)cc1 8.65%
C[C@H]1CCC/C=C/C(=O)c2c(O)cc(O)cc2CC(=O)O1 -6.63%
Cc1ccccc1CS(=O)(=O)Cc1ccc(C(=O)Nc2ccc(Cl)cc2)o1 -29%
Cc1ccc(CN2CCCCC(NC(=O)C3CCCCC3)C2=O)cc1 (stereo not drawn) -0.65%
O=C(C(=O)N1CCC(CNS(=O)(=O)Cc2ccccc2)CC1)c1cc2ccccc2o1 0.44%
CC(=O)OC12CCCN(C1)/C(=C/c1ccncc1)C2 (stereo not drawn) -16.8%
COC(CNC(=O)[C@H](Cc1ccccc1)NC1(C(=O)NC2CCCCC2)CCCCC1)OC 4.93%
Cc1cnc(C(=O)OCC(=O)NCCCc2ccccc2)cn1 -1.14%
CCOC(=O)C1CCN(C(=O)C(C)(C)NC(=O)Nc2ccccc2Cl)CC1 -4.18%
O=C(NCC1COc2ccccc2O1)c1ccc(NC(=O)c2cc(F)ccc2F)cc1 (stereo not drawn) -8.24%
CCCCNC(=O)C[C@H]1C[C@@]2(C(=O)OC)C(=C[C@H](COCc3ccccc3)O[C@@H]2C)N(Cc2ccc(Cl)cc2Cl)C1=O 9.41%
Cn1c(Nc2ccccc2)cc(=O)n(C)c1=O 7.08%
Cc1ccc(-n2c(SCC(=O)Nc3cccc4ccccc34)nnc2-c2ccccn2)cc1 -6.55%
CC[C@@H](CCC(=O)N(c1ccccc1)c1ccccc1)C1CC1 -6.31%
COc1ccnc(NC(=S)N2CCN(c3ncc(C(F)(F)F)cc3Cl)CC2)c1 -1.47%
Oc1oc(-c2ccccc2Br)nc1/C=N/c1ccccn1 -33.4%
C=CCC[C@H](Cc1ccc(F)cc1)C(=O)OC[C@@H](NC(=O)[C@@H](CC=C)CC(=O)N[C@H](CO)Cc1ccccc1)C(C)(C)C 8.16%
N/C(Cc1ccc([N+](=O)[O-])cc1)=N\OC(=O)C1CCCCC1 -1.46%
CC1CCN(c2ccc(C(=O)O)cc2NS(=O)(=O)c2ccc(Br)s2)CC1 -0.83%
CC1CCCC(C)N1C(=O)CN1CCN(c2nc(-c3ccc(F)cc3)cs2)CC1 (stereo not drawn) 1.47%
C=CCOc1ccc(/C=N/n2cncn2)cc1OC -13.5%
COc1ccc([C@H]2CC(=O)C=C(c3ccc(CO)cc3)C2)cc1 -0.95%
C[C@@H]1COc2cccc(N3CCCC3)c2S(=O)(=O)N1C -13.8%
C=CCC[C@H](Cc1ccc(F)cc1)C(=O)OC[C@@H](Cc1c[nH]c2ccccc12)NC(=O)[C@H](CC=C)CC(=O)N[C@H](CO)Cc1ccccc1 0.78%
O=C(C1CCCN1S(=O)(=O)c1ccccc1)N1CCc2ccccc2C1 (stereo not drawn) 5.1%
COc1ccc(N2CCN(CCNS(=O)(=O)c3ccc(Cl)s3)CC2)cc1 0.29%
CCCC(O)(CCC)C(=O)NN(C(=O)CCl)c1cccc(C)c1 -8.56%
COc1ccc(C2=NN(C(=O)CSc3nc(=O)n4ccc(C)cc4n3)C(c3ccc(C)cc3)C2)cc1 (stereo not drawn) -4.74%
CN(C)c1ccc(NC(=S)N(CCc2ccccc2)C2CC(=O)N(c3c(Cl)cccc3Cl)C2=O)cc1 (stereo not drawn) 11.2%

inhibition, active:
CC(C)(C)OC(=O)N1CCC(NC(=O)c2[nH]cnc2C(=O)N[C@@H](Cc2ccccc2)C(=O)OCc2ccccc2)CC1 26.5%
O=C(Oc1cccc(N2C(=O)C3C4c5ccccc5C(c5ccccc54)C3C2=O)c1)c1ccco1 (stereo not drawn) 20.3%
CN(C)S(=O)(=O)c1cccc(NC(=O)COC(=O)C2(c3ccccc3F)CCCC2)c1 27.6%
O=C(NCCc1ccc(Cl)cc1Cl)c1cc([N+](=O)[O-])c[nH]c1=O 20.1%
COc1ccc(C(CCN(Cc2ccc(OC)c(OC)c2)C(=O)CCl)c2ccccc2)cc1 (stereo not drawn) 28%
Cc1cc(O)ccc1-c1cc(C(=O)NCc2cc(C(F)(F)F)cc(C(F)(F)F)c2)[nH]n1 20.5%
Cc1[nH]c2ccccc2c1C(=O)COC(=O)c1c(-c2ccccc2)noc1C 24.7%
C#CCN(C[C@H]1[C@H](OC(=O)NC2CCCC2)[C@H](OC(=O)NC2CCCC2)C[C@H]2C(=O)N(c3ccccc3)C(=O)[C@@H]12)S(=O)(=O)c1ccc(C)cc1 29.4%
CCC1(C)Cc2c(sc3nnn(CC(=O)Nc4ccc(Cl)cc4)c(=O)c23)CO1 (stereo not drawn) 20.1%
O=Cc1cn(CCOc2ccc(F)cc2)c2ccccc12 20.7%
O=C1[C@H]2[C@@H](c3ccc(C(F)(F)F)cc3)N[C@]3(CCCN(Cc4ccc(Br)cc4)C3=O)[C@H]2C(=O)N1Cc1ccccc1 36.9%
O=C(NC(Cc1c[nH]c2ccccc12)C(=O)N/N=C/c1ccc(Br)cc1)c1cccs1 (stereo not drawn) 28.1%
N/C(Cc1ccc([N+](=O)[O-])cc1)=N\OC(=O)COc1ccc2ccccc2c1 29.3%
CC(C)Oc1cc(F)ccc1-c1cc(C(=O)Nc2cccc(Cl)c2)[nH]n1 22.1%
Cn1c(CNc2nc(-c3ccccc3)cs2)nnc1SCC(=O)c1ccccc1 35%
S=c1[nH]cc(-c2ccc(Cl)cc2)n1-c1ccccc1 22.5%
CC(N=Cc1nc(-c2ccccc2)oc1O)c1ccccc1 (stereo not drawn) 21%
